The values that follow come from PubChem BioAssay.

Active and inactive are the calls of the source. Unless noted, no rule for the calls is given here.

Assay [1] relates to Wnt5a (protein binding on small-molecule microarray). As to the kind of experiment: Wnt5a binders on small-molecule microarray, primary screen, biophysical, 635/667 nm fluorescence (AID 1142).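 Also: fluorescence read at 667 nm with signal to noise per printed feature.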 As to conditions: 635 nm fluorescence, higher = more signal.
Assay [2] in a line: cell viability in Huh7 cells, primary screen, cytotoxicity control for HCV replication inhibitor project, CellTiter-Glo luminescence, basal, 48 h (AID 1143).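 Also: Huh7 hepatoma cells carrying a hepatitis C replication reporter with no stimulus; test concentration not given here.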 The note with it: Huh7 HCV replicon, higher = more signal, called active from +8 up or from −8 down.
A short description of assay [3]: P. aeruginosa biofilm formation inhibitors, primary screen, PAO1 strain, BacTiter-Glo luminescence, LB-PBS (AID 1144). The note with it: 12 h, higher = more signal.
A short description of assay [4]: CREB reporter modulators without forskolin, primary screen, cell-based, PC12, CRE-LacZ reporter, unstimulated (AID 1145). The note with it: no forskolin, luminescence, 4.5 h, higher = more signal, called active from +8 up or from −8 down.
The nature of assay [5]: CREB reporter modulators under forskolin, primary screen, cell-based, PC12, CRE-LacZ reporter, forskolin-stimulated (AID 1146).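 Also: PC12 cells with 6xCRE LacZ reporter stimulated by forskolin 10 µM; beta-galactosidase reporter signal reflecting CREB driven transcription.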 As to conditions: luminescence, 4.5 h, higher = more signal, called active from +8 up or from −8 down.
For assay [6], the target named is Streptavidin (Streptomyces avidinii) (UniProt P22629). As to the kind of experiment: streptavidin binders on small-molecule microarray, primary screen, artefact control for SMM compound annotation, biophysical, 635/667 nm fluorescence (AID 1147).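 Also: signal reflects streptavidin binding to arrayed compounds as a control protein.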 The note with it: streptavidin binding, higher = more signal.
Sequence of Streptavidin (Streptomyces avidinii) (P22629 whole entry, looked up): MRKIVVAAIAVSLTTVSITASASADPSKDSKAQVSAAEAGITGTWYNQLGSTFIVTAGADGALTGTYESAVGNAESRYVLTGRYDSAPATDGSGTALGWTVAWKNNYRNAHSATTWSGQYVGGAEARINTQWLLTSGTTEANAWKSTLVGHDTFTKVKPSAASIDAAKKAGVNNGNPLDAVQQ
A short description of assay [7]: small-molecule binders of probe aInhba, primary screen, biochemical, small-molecule microarray, 635/667 nm fluorescence (AID 1148).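 Also: score merges 667nm spot fluorescence with signal-to-noise for antibody binding to printed compounds.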 The note with it: higher = more signal.
In assay [8] the target is Torsin-1A (Homo sapiens) (UniProt O14656). As to the kind of experiment: torsin A binders from cell lysate, primary screen, small-molecule microarray, wild-type, 635/667 nm (AID 1149). As to conditions: COS7 hTOR1A-WT lysate, 635 nm fluorescence, higher = more signal.
Sequence of Torsin-1A (Homo sapiens) (O14656 whole entry, looked up): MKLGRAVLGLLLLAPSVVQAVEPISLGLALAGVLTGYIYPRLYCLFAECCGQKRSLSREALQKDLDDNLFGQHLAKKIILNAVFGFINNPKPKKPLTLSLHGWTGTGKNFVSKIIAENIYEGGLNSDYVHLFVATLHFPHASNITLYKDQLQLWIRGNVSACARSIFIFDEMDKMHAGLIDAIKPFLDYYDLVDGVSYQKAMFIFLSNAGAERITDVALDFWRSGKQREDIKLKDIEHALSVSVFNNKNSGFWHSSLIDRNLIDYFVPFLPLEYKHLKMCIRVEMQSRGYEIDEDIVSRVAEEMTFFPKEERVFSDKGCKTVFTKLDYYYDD
The target is the same in assay [9]. Kind of assay: small-molecule binders of mutant TOR1A in lysate, primary screen, cell lysate, small-molecule microarray, COS7 lysate, 635/667 nm fluorescence (AID 1150).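 Also: score pools 667 nm emission and signal to noise measuring lysate protein binding.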 As to conditions: COS7 hTOR1A mutant lysate, 635 nm fluorescence, higher = more signal.
Assay [10] deals with Sonic hedgehog protein (Shh). As to the kind of experiment: small-molecule binders of Shh protein, primary screen, biochemical, small-molecule microarray, 635/667 nm fluorescence (AID 1151).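 Also: Shh protein binding to compounds spotted on small-molecule microarray slides; score combines spot fluorescence intensity with signal-to-noise across triplicate slides.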 As to conditions: small-molecule microarray binding, 635 nm fluorescence; higher = more signal.
Assay [11] is described as follows: E. coli DRC41 culture turbidity changes, primary screen, E. coli filamentation inducer project, strain DRC41, OD650, 48 h (AID 1152).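 Also: E. coli MC1000 strain DRC41 lacking acrAB efflux pump and sulA.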 As to conditions: E. coli DRC41 (acrAB sulA), higher = more signal, called active from +8 up or from −8 down.
Assay [12] in a line: small-molecule binders of probe aLefty1, primary screen, biochemical, small-molecule microarray, 635/667 nm fluorescence (AID 1153).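 Also: score merges spot fluorescence with signal-to-noise ratio from the scanned slide images.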 The note with it: higher = more signal.
Assay [13] can be described thus: PSAC antagonists in infected red cells, primary screen, cell-based, P. falciparum Indochina, OD700, 1 h (AID 1154). The note with it: P. falciparum Indochina infected RBC osmotic lysis, higher = more signal, called active from +8 up or from −8 down.
The nature of assay [14]: PSAC antagonists in infected red cells, primary screen, cell-based, P. falciparum Indochina, OD700, 2 h (AID 1155).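 Also: lysis reports solute entry through the parasite surface anion channel PSAC; channel blockers reduce lysis of infected cells.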 The note with it: P. falciparum Indochina infected erythrocytes, osmotic lysis OD700; higher = more signal, called active from +8 up or from −8 down.
A short description of assay [15]: osmotic lysis modulators in infected erythrocytes, primary screen, PSAC antagonist project, cell-based, P. falciparum Indochina, OD700, 3 h (AID 1156). As to conditions: higher = more signal, called active from +8 up or from −8 down.
Assay [16] is described as follows: PSAC antagonists in infected red cells, primary screen, cell-based, P. falciparum Indochina, OD700, 18 h (AID 1157). The note with it: P. falciparum Indochina infected erythrocytes, osmotic lysis OD700, 18 h; higher = more signal, called active from +8 up or from −8 down.
A short description of assay [17]: modulators of S6 phosphorylation in cells, primary screen, cell-based, A549, cytoblot, luminescence, serum-stimulated (AID 1158).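 Also: serum-stimulated A549 lung adenocarcinoma cells; signal is phosphorylated S6 detected by cytoblot immunostaining with HRP secondary.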 As to conditions: A549 phospho-S6 cytoblot, 5 h, higher = more signal.
The target of assay [18] is NADPH oxidase 2 (Homo sapiens) (UniProt P04839). As to the kind of experiment: NOX2-dependent H2O2 signal modulators, primary screen, NOX inhibitor project, cell-based, HEK293-NOX2, PMA-stimulated, Amplex Red fluorescence (AID 1159). Also: test concentration not given here. The note with it: 45 min, higher = more signal, called active from +8 up or from −8 down.
Sequence of NADPH oxidase 2 (Homo sapiens) (P04839 whole entry, looked up): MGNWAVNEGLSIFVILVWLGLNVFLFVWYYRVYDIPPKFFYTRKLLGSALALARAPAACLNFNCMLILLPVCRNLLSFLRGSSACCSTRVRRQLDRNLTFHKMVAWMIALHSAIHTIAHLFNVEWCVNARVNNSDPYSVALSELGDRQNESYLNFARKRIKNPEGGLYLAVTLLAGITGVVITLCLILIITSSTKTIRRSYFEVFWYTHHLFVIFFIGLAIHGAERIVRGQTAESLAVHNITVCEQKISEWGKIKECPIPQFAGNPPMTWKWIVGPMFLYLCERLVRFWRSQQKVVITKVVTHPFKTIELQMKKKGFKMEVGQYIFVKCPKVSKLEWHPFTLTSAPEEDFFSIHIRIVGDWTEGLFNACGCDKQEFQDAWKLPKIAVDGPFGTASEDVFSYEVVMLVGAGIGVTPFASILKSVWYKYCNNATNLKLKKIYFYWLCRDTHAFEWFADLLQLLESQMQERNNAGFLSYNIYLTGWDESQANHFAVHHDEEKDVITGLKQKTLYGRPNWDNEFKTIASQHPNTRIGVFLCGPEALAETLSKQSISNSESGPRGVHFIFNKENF
The target in assay [19] is NADPH oxidase 4 (Homo sapiens) (UniProt Q9NPH5). As to the kind of experiment: NOX4-dependent H2O2 signal modulators, primary screen, NOX inhibitor project, cell-based, HEK293-NOX4, tetracycline-induced, Amplex Red fluorescence (AID 1160). The note with it: 45 min, higher = more signal, called active from +8 up or from −8 down.
Sequence of NADPH oxidase 4 (Homo sapiens) (Q9NPH5 whole entry, looked up): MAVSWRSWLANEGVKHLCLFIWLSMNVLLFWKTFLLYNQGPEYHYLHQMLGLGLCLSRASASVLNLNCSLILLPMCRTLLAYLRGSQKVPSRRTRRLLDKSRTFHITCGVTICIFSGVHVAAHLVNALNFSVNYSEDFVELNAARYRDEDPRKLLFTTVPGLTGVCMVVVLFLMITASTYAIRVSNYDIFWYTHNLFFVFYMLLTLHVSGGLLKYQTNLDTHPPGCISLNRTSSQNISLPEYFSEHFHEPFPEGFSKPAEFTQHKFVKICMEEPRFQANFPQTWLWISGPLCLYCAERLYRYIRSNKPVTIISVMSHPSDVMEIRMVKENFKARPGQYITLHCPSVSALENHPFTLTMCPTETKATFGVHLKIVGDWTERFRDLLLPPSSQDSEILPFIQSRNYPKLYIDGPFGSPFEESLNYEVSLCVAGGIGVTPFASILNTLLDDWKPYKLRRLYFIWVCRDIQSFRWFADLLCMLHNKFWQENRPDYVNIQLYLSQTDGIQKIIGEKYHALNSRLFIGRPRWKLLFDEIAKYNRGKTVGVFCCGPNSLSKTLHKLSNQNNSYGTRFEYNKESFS
For assay [20], the target named is NADPH oxidase 5 (Homo sapiens) (UniProt Q96PH1). As to the kind of experiment: NOX5-dependent H2O2 signal modulators, primary screen, NOX inhibitor project, cell-based, HEK293-NOX5, Amplex Red fluorescence (AID 1161). As to conditions: HEK293-NOX5, ionomycin, 45 min, higher = more signal.
Sequence of NADPH oxidase 5 (Homo sapiens) (Q96PH1 whole entry, looked up): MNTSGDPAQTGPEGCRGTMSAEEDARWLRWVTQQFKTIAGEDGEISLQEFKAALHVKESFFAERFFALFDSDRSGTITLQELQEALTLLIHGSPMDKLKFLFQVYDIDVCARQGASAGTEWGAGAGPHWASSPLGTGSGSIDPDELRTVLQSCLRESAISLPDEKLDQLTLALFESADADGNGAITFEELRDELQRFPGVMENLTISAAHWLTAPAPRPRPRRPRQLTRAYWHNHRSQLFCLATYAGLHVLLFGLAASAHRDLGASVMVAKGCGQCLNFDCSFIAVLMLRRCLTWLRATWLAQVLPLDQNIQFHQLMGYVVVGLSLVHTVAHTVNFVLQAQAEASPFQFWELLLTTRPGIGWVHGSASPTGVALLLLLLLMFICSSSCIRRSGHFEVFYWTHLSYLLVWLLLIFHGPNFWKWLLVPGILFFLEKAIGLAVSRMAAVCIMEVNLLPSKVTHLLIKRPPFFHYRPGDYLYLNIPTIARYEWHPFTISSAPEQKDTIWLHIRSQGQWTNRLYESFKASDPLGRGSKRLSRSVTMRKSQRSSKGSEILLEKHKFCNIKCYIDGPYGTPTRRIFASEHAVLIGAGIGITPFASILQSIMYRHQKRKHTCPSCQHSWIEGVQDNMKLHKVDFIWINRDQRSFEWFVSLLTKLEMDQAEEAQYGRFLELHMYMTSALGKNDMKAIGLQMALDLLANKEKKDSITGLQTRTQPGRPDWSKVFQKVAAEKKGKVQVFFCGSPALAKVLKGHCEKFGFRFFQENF

For the compound `COC(=O)[C@@]1(Cc2ccc(F)cc2)[C@@H]2C(=CC(=O)[C@H]2CC(=O)C(=O)N2CCCC2)CN1C(=O)c1ccccc1`, the composite z-score amounted to 1.74 in [1]; 0.696 in assay [6]; 0.731 in assay [7]; 0.448 with Torsin-1A (Homo sapiens) [8]; 1.01 with Torsin-1A (Homo sapiens) [9]; 1.82 in assay [10]. For the same compound, the composite z-score in [12] is 1.45. Further, the z-score in assay [2] was -4.86 (inactive); in assay [3] it was 0.137 (inactive); in assay [4], -0.189 (inactive); in assay [5], 1.86 (inactive); in [11] it was -1.18 (inactive); in assay [13] it was 3.94 (inactive). The z-score is -0.607 (inactive) in assay [14]; -2.12 (inactive) in assay [15]; -1.03 (inactive) in assay [16]; 1.84 in assay [17]; -3.72 (inactive) in assay [18]; -5.14 (inactive) in [19]. Also, in assay [20], the z-score is -4.38.

As to `C[C@]12C(=O)N(CCO)[C@@H]3C(=O)N(c4ccc(Cl)cc4)CC=CC31O[C@@H]1/C=C\CCCOC(=O)C12` (stereo not given in full), the composite z-score in assay [1] was -0.68; in assay [6], -0.542; in assay [7], -0.21; in the assay with Torsin-1A (Homo sapiens) [8] it was -1.5; with Torsin-1A (Homo sapiens) [9], -0.706; in assay [10] it was 1.18. In assay [12], this compound yielded a composite z-score of 0.161. Moreover, the z-score in [2] was 0.0051 (inactive); in assay [3] it was -0.21 (inactive); in [4] it was 0.467 (inactive); in assay [5] it was 0.0098 (inactive); in [11], -0.295 (inactive); in assay [13], 0.505 (inactive). Also, the z-score in assay [14] is 0.176 (inactive); in assay [15], 0.228 (inactive); in assay [16], 0.359 (inactive); in assay [17], -0.362; in [18] it was 1.96 (inactive); in assay [19], -0.22 (inactive). The z-score in assay [20] is 2.65.

Turning to `CCCCC(=C=CC[C@H](O)c1ccccc1OCCO)CCO`, the composite z-score in [1] is -0.0677; in [6] it was -0.356; in assay [7] it was -0.0762; with Torsin-1A (Homo sapiens) [8] it was -0.309; in the assay with Torsin-1A (Homo sapiens) [9], 0.0868; in assay [10], 0.704. The same compound returned a composite z-score in assay [12] of -0.245. For the same compound, the z-score in assay [2] was -0.0854 (inactive); in assay [3], 0.235 (inactive); in assay [4], 4.29 (inactive); in assay [5], 1.37 (inactive); in assay [11], -0.0046 (inactive); in assay [13] it was 4.53 (inactive). Moreover, the z-score is 0.626 (inactive) in assay [14]; -0.0542 (inactive) in assay [15]; 0.331 (inactive) in assay [16]; -0.401 in assay [17]; -0.732 (inactive) in assay [18]; -0.145 (inactive) in assay [19]. In [20], this compound had a z-score of -1.55.

Turning to `C=C(COC)C(=O)CC[C@H](OC(C)=O)c1ccc(CO)o1`, the composite z-score in [1] was -0.0261; in assay [6], -0.0888; in assay [7], -0.101; in the assay with Torsin-1A (Homo sapiens) [8], -0.675; in the assay with Torsin-1A (Homo sapiens) [9], -0.337; in assay [10], 1.55. In [12], this compound had a composite z-score of -0.0061. The z-score in [2] was -2.28 (inactive); in assay [3], -0.824 (inactive); in assay [4], -0.0884 (inactive); in assay [5], 0.464 (inactive); in [11] it was 0.82 (inactive); in [13], 0.421 (inactive). Besides, the z-score in assay [14] is 0.112 (inactive); in assay [15], -0.0728 (inactive); in [16], -1.12 (inactive); in [17], 0.555; in assay [18] it was -1.04 (inactive); in assay [19], -0.207 (inactive). The compound also came in with a z-score in assay [20] of -1.31.
